Screening data (PubChem)
Smad3 FoxH1 inh: inhibitors of human Smad3 transcription factor binding. P84022. TR-FRET Smad3/Dy647-FoxH1 peptide binding, europium anti-His. inhibition, % at 25 µM. 88,000 compounds, 0.29% hits;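 active = compounds that reduce the energy-transfer binding signal between the protein and its labelled peptide by more than half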
CD11b adhes enh: enhancers of human CD11b/CD18 binding to fibrinogen; K562 CD11b/CD18 adhesion to fibrinogen, ATPlite luminescence; activation, % at 10 µM; P05107+P11215; 93,000 compounds, 0.07% hits;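 active = 10 µM primary screen giving 50% or more activity, confirmed by 40% or more on retest at that dose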
Target sequence (P05107 whole entry, looked up, other chains not shown): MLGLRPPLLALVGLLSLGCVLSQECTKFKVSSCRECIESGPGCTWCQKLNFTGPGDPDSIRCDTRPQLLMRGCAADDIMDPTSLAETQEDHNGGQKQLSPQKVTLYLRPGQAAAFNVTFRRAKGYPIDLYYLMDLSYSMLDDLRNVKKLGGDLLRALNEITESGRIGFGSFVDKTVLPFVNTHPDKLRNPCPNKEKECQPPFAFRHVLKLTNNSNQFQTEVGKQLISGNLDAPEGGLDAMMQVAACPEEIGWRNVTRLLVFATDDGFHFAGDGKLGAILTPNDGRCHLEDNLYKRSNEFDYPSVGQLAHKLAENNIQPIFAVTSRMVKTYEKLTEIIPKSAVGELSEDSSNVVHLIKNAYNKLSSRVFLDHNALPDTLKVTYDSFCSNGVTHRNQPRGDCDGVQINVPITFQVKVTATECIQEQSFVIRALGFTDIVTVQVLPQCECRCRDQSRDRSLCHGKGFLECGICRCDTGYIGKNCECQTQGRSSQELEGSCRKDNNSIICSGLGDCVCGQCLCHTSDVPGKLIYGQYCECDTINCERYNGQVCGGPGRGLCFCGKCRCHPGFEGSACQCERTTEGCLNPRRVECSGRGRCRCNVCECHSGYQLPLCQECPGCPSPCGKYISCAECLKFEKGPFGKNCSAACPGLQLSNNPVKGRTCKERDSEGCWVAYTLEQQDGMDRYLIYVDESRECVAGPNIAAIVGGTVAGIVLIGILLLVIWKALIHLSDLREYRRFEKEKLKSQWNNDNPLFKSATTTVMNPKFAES
MRP-1 activ: activators of MRP-1. viability increase, % at 10 µM. 140,000 compounds, 0.61% hits. AID 799. H69AR cells + doxorubicin, viability rescue, CellTiter-Glo;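 active = viability gain under doxorubicin at or above a set limit, the compound median plus 3 SD, cut at about 4.7% in these data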;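 also: MRP-1 overexpressing cells given doxorubicin 25 µM after compound pretreatment; 18-22 h compound pretreatment then 72 h with doxorubicin before readout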
CD11b adhes inh: CD11b/CD18-fibrinogen binding inhibition. 93,000 compounds, 0.54% hits. P05107+P11215. inhibition, % at 10 µM. K562 CD11b/CD18 adhesion to fibrinogen, ATPlite luminescence; Mn2+ added to activate the integrin;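 active = primary inhibition of 50% or more at 10 µM, then 40% or more on retest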
Phagocytosis inh: inhibitors of macrophage phagocytosis; J774A.1 macrophage IgG-bead phagocytosis, imaging; inhibition, % at 5 µM; 110,000 compounds, 0.07% hits;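 active = inhibition above the mean of the plate negative controls plus 5 SD, cut at about 13% in these data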;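 also: phagocytic index as fraction of beads internalized from green versus red external bead signal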
MRP reversal: reverses drug resistance mediated by MRP; differential viability (reversal), % at 10 µM; 85,000 compounds, 0.04% hits; H69AR cells + 2 uM doxorubicin, CellTiter-Glo, 72 h;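 active = viability drop by adding the cancer drug above about 55%, with treated viability meeting a 40% cutoff, limit read from the data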;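 also: larger differential means the compound sensitizes cells more to doxorubicin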
Of the large screens only hits and unclear results are named; the others gave an inactive call; [ ] = dose if it differs, or a comment. Most compounds without a hit are left out; they make up all but 1.2% or so of the library.

CN(C)[C@@H]1C(=O)C(C(N)=O)=C(O)[C@]2(O)C(=O)C3=C(O)c4c(O)cccc4[C@](C)(O)[C@H]3C[C@@H]12	Smad3 FoxH1 inh 96.0 (no result: CD11b adhes enh, MRP-1 activ, CD11b adhes inh, Phagocytosis inh, MRP reversal)
COc1ccc(C(=O)O[C@@H]2CC[C@@]3(C)[C@@H]4CC[C@@H]5[C@@]6(O)C[C@@H](O)[C@@]7(O)[C@@H](CN8C[C@H](C)CC[C@H]8[C@]7(C)O)[C@]6(O)C[C@@]53O[C@@]42O)cc1OC	none (no result: CD11b adhes enh, MRP-1 activ, CD11b adhes inh, Phagocytosis inh, MRP reversal)
O=C(CSc1ccccc1)N1CCC2(CC1)OCCO2	none
CN(C)[C@@H]1C(=O)C(C(N)=O)=C(O)[C@@]2(O)C(=O)C3=C(O)c4c(O)cccc4[C@@](C)(O)[C@H]3[C@H](O)[C@@H]12	none (no result: Smad3 FoxH1 inh, CD11b adhes enh, CD11b adhes inh, Phagocytosis inh, MRP reversal)
CCC(=NCCc1c[nH]c2ccccc12)c1c(O)n(-c2ccc(C)cc2)c(=O)[nH]c1=O	none (no result: Smad3 FoxH1 inh, CD11b adhes enh, CD11b adhes inh, Phagocytosis inh, MRP reversal)
O=C(NCC1CC1)[C@@H]1C2c3ccccc3C(c3ccccc32)[C@@H]1C(=O)O	none (no result: CD11b adhes enh, MRP-1 activ, CD11b adhes inh, Phagocytosis inh, MRP reversal)
O=c1[nH]c2ccccc2n1CCCN1CCC(n2c(=O)[nH]c3cc(Cl)ccc32)CC1	none (no result: CD11b adhes enh, CD11b adhes inh, Phagocytosis inh)
Cc1ccc(N2C(=O)NC(=O)/C(=C\c3ccsc3)C2=O)cc1C	MRP-1 activ 5.5 (no result: Smad3 FoxH1 inh, MRP reversal)
CCCNC(=O)c1c(N)n(CC2CCCO2)c2nc3ccccc3nc12 (configuration not stated)	Smad3 FoxH1 inh 60.6
CC[C@]1(OC(=O)CN)C(=O)OCc2c1cc1n(c2=O)Cc2cc3ccccc3nc2-1	none (no result: CD11b adhes enh, MRP-1 activ, CD11b adhes inh, Phagocytosis inh, MRP reversal)
CC(=O)O/C(=C1\C[C@@H]2[C@H]3CC=C4C[C@@H](OC(C)=O)CC[C@]4(C)[C@@H]3CC[C@@]2(C)C1=O)C(F)(F)F	none (no result: CD11b adhes enh, MRP-1 activ, CD11b adhes inh, Phagocytosis inh, MRP reversal)
CC(C)=C[C@H]1[C@H](C(=O)OCc2cc3c(cc2Cl)OCO3)C1(C)C	none (no result: CD11b adhes enh, MRP-1 activ, CD11b adhes inh, Phagocytosis inh, MRP reversal)
COc1cc2c(cc1OC)[C@@]13CCN4C=C5CCO[C@H]6CC(=O)N2[C@H]1[C@H]6[C@H]5C[C@H]43	none (no result: CD11b adhes enh, MRP-1 activ, CD11b adhes inh, Phagocytosis inh, MRP reversal)
C[C@@H]1O[C@H](OC2[C@@H](O)[C@H](O)C(O)[C@H](O)[C@H]2O)[C@@H](N)C[C@H]1N=C(N)C(=O)O (some centres not stated)	none (no result: CD11b adhes enh, MRP-1 activ, CD11b adhes inh, Phagocytosis inh, MRP reversal)
O=C(O)C[C@H]1OCC=C2CN3CC[C@]45C6=CC(=O)C(=O)C([N+](=O)[O-])=C6N[C@H]4[C@H]1[C@H]2C[C@H]35	Smad3 FoxH1 inh 58.0 (no result: CD11b adhes enh, MRP-1 activ, CD11b adhes inh, Phagocytosis inh, MRP reversal)
CN(C)CS/C(N)=N/[C@H](O)C(Cl)(Cl)Cl	Smad3 FoxH1 inh 53.8 (no result: CD11b adhes enh, MRP-1 activ, CD11b adhes inh, Phagocytosis inh, MRP reversal)
COc1ccc(N2C(=O)CC(N3CCC(n4c(=O)[nH]c5ccccc54)CC3)C2=O)cc1 (configuration not stated)	MRP-1 activ 5.5
Cn1c(=O)cc(SCC(=O)N2CCC3(CC2)OCCO3)c2ccc(Cl)cc21	Smad3 FoxH1 inh 55.7[fluorescence artefact?] (no result: CD11b adhes enh, CD11b adhes inh, Phagocytosis inh)
Nc1cc[c]([Hg])cc1.Nc1nc2c(ncn2[C@H]2O[C@H](CO)[C@@H](O)[C@@H]2O)c(=[SH+])[nH]1	Smad3 FoxH1 inh 72.8 (no result: CD11b adhes enh, MRP-1 activ, CD11b adhes inh, Phagocytosis inh, MRP reversal)
Cc1c(C(=O)N2CCC3(CC2)OCCO3)oc2ccc(S(=O)(=O)N3CCOCC3)cc12	Smad3 FoxH1 inh 66.5
COC1=C(C)C(=O)c2c(c(COC(N)=O)c3n2C[C@@H]2[C@H]3N2C)C1=O (some centres not stated)	none (no result: CD11b adhes enh, MRP-1 activ, CD11b adhes inh, Phagocytosis inh, MRP reversal)
CCn1nc(-c2cccs2)nc2c(=O)n(C)c(=O)nc1-2	CD11b adhes inh 62.8 (no result: Smad3 FoxH1 inh, MRP reversal)
CCC(=NCCc1c[nH]c2ccccc12)c1c(O)n(C)c(=O)n(C)c1=O	CD11b adhes inh 78.6
C[C@]12CC[C@H](O)C[C@@H]1CC[C@H]1[C@H]2CC[C@@]2(C)[C@H](C3=CC(=O)OC3)[C@H](O)C[C@]12O	none (no result: CD11b adhes enh, MRP-1 activ, CD11b adhes inh, Phagocytosis inh, MRP reversal)
CCN1/C(=C\C=C\C2=[N+](CC)c3ccccc3C2(C)C)C(C)(C)c2ccccc21	CD11b adhes inh 97.2, Phagocytosis inh active[artifact]
CCNC(C)(C)[C@@H](SS)c1ccc(Br)cc1	Smad3 FoxH1 inh 95.7 (no result: CD11b adhes enh, MRP-1 activ, CD11b adhes inh, Phagocytosis inh, MRP reversal)
C1C[C@@H]2CN(CCCN3CCOCC3)[C@H](C1)O2	none (no result: CD11b adhes enh, MRP-1 activ, CD11b adhes inh, Phagocytosis inh, MRP reversal)
Nc1nc(N)c(N=Nc2ccc([As](=O)(O)O)c(O)c2)c(N)n1	Smad3 FoxH1 inh 83.7 (no result: CD11b adhes enh, MRP-1 activ, CD11b adhes inh, Phagocytosis inh, MRP reversal)
C[C@@H]1O[C@H](O[C@H]2C[C@@H](O)[C@]3(CO)[C@@H]4[C@@H](O)C[C@]5(C)[C@@H](C6=CC(=O)OC6)CC[C@@]5(O)[C@H]4CC[C@@]3(O)C2)[C@@H](O)[C@H](O)[C@H]1O	none (no result: CD11b adhes enh, MRP-1 activ, CD11b adhes inh, Phagocytosis inh, MRP reversal)
O=C(COc1ccc(Cl)cc1)N1CCN(Cc2ccccc2)CC1	MRP-1 activ 6.5
Cc1c(C(=O)N2CCC3(CC2)OCCO3)oc2ccccc12	none
CC(C)OCCCNC(=O)c1c(N)n(CC2CCCO2)c2nc3ccccc3nc12 (configuration not stated)	none (no result: CD11b adhes enh, CD11b adhes inh)
C/C(N[O-])=C(\C)[N+]([O-])=[Rh][Cl].CC(=N\[O-])/C(C)=N/[O-].c1ccc([PH+](c2ccccc2)c2ccccc2)cc1	none (no result: CD11b adhes enh, MRP-1 activ, CD11b adhes inh, Phagocytosis inh, MRP reversal)
CN(C)c1ccc(NC(=O)CN2C(=O)CN=C(c3ccccc3)c3cc(Cl)ccc32)cc1	MRP-1 activ 6.8
O=C(c1cccn2c(=O)c3cc(Br)ccc3nc12)N1CCC2(CC1)OCCO2	MRP-1 activ 4.8
CCN(CC)S(=O)(=O)c1ccc(NN=C(C#N)C#N)cc1	MRP-1 activ 5.6 (no result: Smad3 FoxH1 inh, CD11b adhes enh, CD11b adhes inh, MRP reversal)
